In PubChem BioAssay (NCI):
About 83,000 compounds went through this panel and 20% of them were active in at least one assay; those are over-represented in the sample as a whole.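 Percent growth is the endpoint: 0 to 100 indicates growth inhibition (40 means 60% inhibition), 0 means no net growth, and negative values indicate cell death.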 Unmarked numbers belong to inactive results. Active and inactive are the calls of the source. How the source made its calls: active means growth percent below 10; inactive means the rest.

What was measured:
Assay in all cases: NCI-60 one-dose screen, 48 h (100 = growth as untreated, 0 = no growth, -100 = all killed)
Conditions in all cases: 10 µM unless noted
DU-145 prostate = test system: DU-145 prostate
K-562 leukemia = test system: K-562 leukemia
MALME-3M melanoma = test system: MALME-3M melanoma
MDA-MB-231 breast = test system: MDA-MB-231 breast
RXF 393 renal = test system: RXF 393 renal
SF-268 CNS = test system: SF-268 CNS
SF-295 CNS = test system: SF-295 CNS
SF-539 CNS = test system: SF-539 CNS
UACC-257 melanoma = test system: UACC-257 melanoma
M14 melanoma = test system: M14 melanoma

Structure (SMILES)	growth (DU-145 prostate)	growth (K-562 leukemia)	growth (MALME-3M melanoma)	growth (MDA-MB-231 breast)	growth (RXF 393 renal)	growth (SF-268 CNS)	growth (SF-295 CNS)	growth (SF-539 CNS)	growth (UACC-257 melanoma)	growth (M14 melanoma)
COc1ccc2c(c1)NC1=C(C(=O)OC1)C2c1cc(OC)c2c(c1)OCO2 (stereo not given)	-20.6% (active)	10.8%	52.7%	11.3%	28%	22.8%	6.7% (active)	6.15% (active)	71.6%	5.09% (active)
Cc1cc(N/N=C/c2nc(-c3ccc(Br)cc3)oc2C)c2cc(Br)ccc2n1	34.6%	-29.2% (active)	17.4%	55.9%	92.8%	75.1%	96.7%	89%	95.8%	57.5%
CC(=O)Nc1scc[n+]1Cc1ccccc1	118%	99.1%	130%	115%	98.3%	110%	105%	104%	107%	98.5%
COc1ccc(C2C(C#N)=C(N)Oc3c2ccc2ccccc32)cc1 (stereo not given)	78.4%	19.6%	47.9%	31.2%	36.5%	50.5%	24.2%	25.6%	75.1%	30.2%
C=C1CCC2C3(C)COC(c4c(OC)cccc4OC)OC3CCC2(C)C1C/C=C1/C(=O)OCC1O (stereo not given)	21%	37.9%	109%	86.7%	-28.7% (active)	67%	85.1%	66.7%	59.6%	39.9%
O=C(NNC(=S)Nc1ccccc1)c1cc2ccc1CCc1ccc(cc1)CC2	77.5%	43.4%	74.8%	77.2%	83.7%	76.6%	49.5%	82.9%	85.8%	56%
COc1ccccc1CNCCCN1C(=O)c2ccc3c4c(ccc(c24)C1=O)C(=O)N(CCCNCCCCNCCCN)C3=O	-92.6% (active)	-15.1% (active)	-91.8% (active)	15%	-66.8% (active)	1.6% (active)	1.52% (active)	-55.9% (active)	-91.1% (active)	-70.8% (active)
Cc1nc2c3c(ncn2n1)Oc1c(c(=O)[nH]c2ccccc12)C3c1ccc(Cl)cc1 (stereo not given)	112%	94.3%	105%	87.9%	113%	85.7%	96.2%	93.4%	105%	105%
Cc1ccc2[nH]c(=O)c3c(c2c1)Oc1ncn2nc(-c4ccco4)nc2c1C3c1ccc(Cl)cc1 (stereo not given)	98.5%	93.2%	96.3%	89.4%	93.2%	91.8%	95.9%	89.8%	95.5%	100%
COc1ccc(-c2ccc(-c3ccc(C(=N)N)s3)s2)cc1Cl	0.775% (active)	-37.4% (active)	64.3%	-42.3% (active)	-87.5% (active)	76.8%	10.8%	65.7%	106%	97.2%
CC(C)NCCCNC1=C(Cl)C(=O)c2ccccc2C1=O	47.8%	-41.9% (active)	-78% (active)	76.3%	119%	91.5%	57.4%	119%	3.04% (active)	74.3%
